Measurements reported in PubChem BioAssay (NCI).
Compounds without any hit were thinned out: in the full panel of roughly 83,000, 20% have a hit.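 For each line, cells grew in 96-well plates with the test compound present at a single concentration for 48 hours.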 Values without a mark were called inactive.

tested on: NCI-H23 lung; test: NCI-60 one-dose screen, 48 h (100 = growth as untreated, 0 = no growth, -100 = all killed); conditions: 10 µM unless noted
Procedure: Growth inhibition of the NCI-H23 human Non-Small Cell Lung tumor cell line is measured as a screen for anti-cancer activity. Cells are grown in 96 well plates and exposed to the test compound for 48 hours. Compounds are tested at a single concentration, which is 10^-5 M for most compounds. The reported endpoint is percent growth (GI% or GIPRCNT), where numbers from 0 - 100% represent growth inhibition, and numbers from -100% - 0 represent cell death. For example, a value of 40 represents 60% growth inhibition. A value of 0 means no net growth occurred over the course of the experiment. A value of -40 indicates 40% of cells at the beginning of the experiment died by the end of the experiment. A value of -100 means all cells are dead at the end of the experiment.
NCI-60 Human Tumor Cell Lines Screen was performed using the standard one-dose NCI protocol, which is described in more detail at https://dtp.cancer.gov/discovery_development/nci-60/default.htm.
Compounds with GIPRCNT values below 10 were considered active. Activity score was based on GIPRCNT using the following formula: […]
Score is 0 for GIPRCNT values of 100 or above, 50 for GIPRCNT values of 0, and 100 for GIPRCNT values of -100.

Compared with CCN1CCN(CC(=O)Nc2ccc(-c3cn4c(n3)sc3cc(Oc5ccnc(C(=O)NC)c5)ccc34)cc2)CC1, COc1ccc(-c2cc(-c3ccccc3)nc(N3CCN(CCNc4ccnc5cc(Cl)ccc45)CC3)n2)cc1 is lower in growth: 97.1% for the first, 14.8% for the second.

Going from CCCCCCCC/C=C\CCCCCCCCOc1ccc(CC(=O)NCC[N+]2(C)CCOCC2)cc1 to O=C(CCCCCCN1CC(=O)N2[C@H](c3ccc(Br)cc3)c3[nH]c4ccccc4c3C[C@@H]2C1=O)NO, the growth falls from 78.9% to 53%.

Going from CN1CCN(CCCOc2cccc3nc(Nc4ccc(F)c(F)c4)ccc23)CC1 to Cc1cc(Nc2ccc(C(=O)N3CCCC3)cc2)nc(NCCCNc2ccnc3cc(Cl)ccc23)n1, the growth rises from 36% to 87.8%.

Going from Oc1c(CN2CCC(N3CCCCC3)CC2)cc(Cc2cc(CN3CCC(N4CCCCC4)CC3)c(O)c3ncccc23)c2cccnc12 to Cc1ccc(/C=C/C(=O)c2ccc(-n3cc(CN4CCN(c5cc6c(cc5F)c(=O)c(C(=O)O)cn6C5CC5)CC4)nn3)cc2)cc1, the growth rises from 39.3% to 81.5%.

Going from C[n+]1ccc(CCc2c[nH]c3ccccc23)cc1 to O=C(c1c[nH]c2ccccc12)c1n[nH]c(=S)n1-c1cccc(Br)c1, the growth falls from 102% to 87.2%.

Compared with COC(=O)N1CC(Oc2ccccn2)C2CC1c1ccccc1O2 (stereo not given), CS(=O)(=O)c1ccc(NC(=O)c2ccccc2)nc1 is higher in growth: 94% for the first, 108% for the second.

Compared with C=C(CNCCO)[C@@H]1CC[C@]2(CO)CC[C@]3(C)[C@H](CC[C@@H]4[C@@]5(C)CCC(N)C(C)(C)[C@@H]5CC[C@]43C)[C@@H]12 (stereo not given in full), CC(=O)O[C@H]1C[C@@H]2C(C)(C)C(=O)CC[C@@]2(C)c2ccc(C(C)C)cc21 is higher in growth: 83.7% for the first, 102% for the second.

First: COc1cc2c(c(OC)c1OC)C(=O)CC(c1cccc(NC(=O)c3ccc(C#N)cc3)c1)O2 (stereo not given)
Second: C=C(c1ccc(OC)c(/C=C/C(=O)c2ccc3c(c2)OCO3)c1)c1cc(OC)c(OC)c(OC)c1
The growth of the first is higher: 70.6% for the first, 15.9% for the second.

Going from O=C(CSc1nnc(-c2cc(-c3ccccc3)nc3ccccc23)n1-c1ccccc1)Nc1ccc(C(=O)/C=C/c2ccc(Cl)cc2)cc1 to Cc1nc2ccccc2c(/C=C/c2ccccc2)c1C(=O)/C=C/c1ccccc1, the growth falls from 96.1% to 28.7%.

First: CCN(CC)CCN1C(=O)c2c(c(C)c3c(oc4ccc(O)cc43)c2C)C1=O
Second: Cc1ccc2c(-c3nnc(N)s3)cc(=O)oc2c1C
The growth of the first is lower: 47.3% for the first, 95.5% for the second.

Going from N=c1c(S(=O)(=O)c2ccccc2)cc2c(=O)n3ccccc3nc2n1CC1CCCO1 (stereo not given) to O=C1/C(=C/c2ccc(O)c(O)c2)COc2ccc(-c3ccccc3)cc21, the growth falls from 99.8% to 35.8%.

First: Cc1cccc2c1C[C@@]1(C2=O)C(c2ccc(C(C)(C)C)cc2)=NOS1=O (stereo not given in full)
Second: Cc1ccc2nc(-c3ccc(C(=O)NNC(=S)Nc4ccccc4)cc3)[nH]c2c1
The growth of the first is lower: 83.2% for the first, 91.5% for the second.

Compared with Cc1[nH]c(C2CC(c3ccc(C(F)(F)F)c(F)c3)=NN2c2ccccc2)c(C)c1C(=O)NCC(F)(F)F (stereo not given), CCOC(=O)c1nn(CC(O)c2ccccc2)c(NC(=O)Nc2cccc(F)c2)c1C (stereo not given) is higher in growth: 89% for the first, 108% for the second.

Going from CCOC(=O)c1cc(C(=O)c2cc(OC)c(OC)c(OC)c2)n2ccccc12 to COc1ccc(/C=C/C(=O)c2cc(OC)c(OC)c(OC)c2)cc1OCC(=O)Nc1nc2ccc(OC(F)(F)F)cc2s1, the growth falls from 38.9% to 11.5%.

Going from O=S(=O)(NCCNc1nccc(-c2c(-c3cccc(O)c3)nc3occn23)n1)c1ccc(Br)cc1 to CCN1CCN(CCNc2nccc(-c3c(-c4ccc(F)c(OC)c4)nc4sccn34)n2)S1(=O)=O, the growth rises from 53.2% to 78.2%.

Going from COc1ccc2c(c1)c(-c1nc(-c3c[nH]c4ncccc34)cs1)cn2CCCN1CCOCC1 to Cc1cccc(-c2nc(Nc3ccc4ncsc4c3)c3ccccc3n2)n1, the growth rises from 56.6% to 57.8%.

First: Cc1ccc(/C=C/C(=O)Nc2ncc(Cc3ccc(F)cc3)s2)o1
Second: CCOc1cccc(/C=N/NC(=O)c2cccc(Nc3ccnc(C(F)(F)F)c3)c2)c1O
The growth of the first is higher: 75.2% for the first, 24.9% for the second.

First: O=C(CN1CCN(c2cc3c(cc2F)c(=O)c(C(=O)O)cn3C2CC2)CC1)N/N=C/c1ccco1
Second: CCn1c(-c2cc3c([nH]c4ccccc43)c(-c3cccc(O)c3)n2)n[nH]c1=S
The growth of the first is higher: 104% for the first, 68.4% for the second.

Going from C#CC#CC#CC#CC#CC#CC#CC#CCC1OC[C@H](COC(=O)O[C@@H](C(=O)O[C@H]2C[C@@]3(O)[C@@H](OC(=O)c4ccccc4)[C@@H]4[C@]5(OC(C)=O)CO[C@@H]5C[C@H](O)[C@@]4(C)C(=O)[C@H](OC(C)=O)C(=C2C)C3(C)C)[C@@H](NC(=O)c2ccccc2)c2ccccc2)O1 (stereo not given in full) to O=C(/C=C/c1ccc(Cl)cc1)c1cccc(OCCCOc2cccc(C(=O)/C=C/c3ccc(Cl)cc3)c2)c1, the growth rises from 32.9% to 102%.

Compared with CSc1nn2c(-c3ccc4ccccc4c3)ccnc2c1C#N, NS(=O)(=O)c1ccc(C(=O)NN2C(=O)c3c(Br)c(Br)c(Br)c(Br)c3C2=O)cc1 is higher in growth: 33.1% for the first, 104% for the second.
